# TDP1 inh = qHTS Assay for Inhibitors of Tyrosyl-DNA Phosphodiesterase (TDP1); Tyrosyl-DNA phosphodiesterase 1 (Homo sapiens), Q9NUW8; recombinant TDP1, AlphaScreen DNA substrate cleavage; Potency, µM (doses to about 130 µM), without a hit: top-dose activity change, negative = inhibition, most hits filed as inhibitors; AID 485290, 2010; 350,000 tested, 0.28% active; note: % is set by controls: 0 for no effect and ±100 for the full control effect; nearly all actives have a fitted effect of over 40% in size
# Target sequence (Q9NUW8 whole entry, looked up): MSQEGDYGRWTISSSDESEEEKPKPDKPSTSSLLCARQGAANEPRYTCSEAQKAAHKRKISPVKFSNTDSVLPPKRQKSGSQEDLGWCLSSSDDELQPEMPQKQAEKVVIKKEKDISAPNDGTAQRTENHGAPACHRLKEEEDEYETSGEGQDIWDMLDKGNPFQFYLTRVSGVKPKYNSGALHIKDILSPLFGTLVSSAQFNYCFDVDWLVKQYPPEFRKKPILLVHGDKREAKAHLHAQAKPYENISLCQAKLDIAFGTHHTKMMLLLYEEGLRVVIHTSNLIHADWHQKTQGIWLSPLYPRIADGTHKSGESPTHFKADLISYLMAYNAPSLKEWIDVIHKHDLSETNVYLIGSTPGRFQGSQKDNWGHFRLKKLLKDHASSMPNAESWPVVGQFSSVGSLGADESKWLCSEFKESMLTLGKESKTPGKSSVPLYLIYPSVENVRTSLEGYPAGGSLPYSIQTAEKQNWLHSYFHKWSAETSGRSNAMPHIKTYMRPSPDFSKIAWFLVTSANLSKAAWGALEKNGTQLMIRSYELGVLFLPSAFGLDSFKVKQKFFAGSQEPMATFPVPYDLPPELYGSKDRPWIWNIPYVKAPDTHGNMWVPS
#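 Steps: enzyme plus compound, 15 min RT; add biotin/phosphotyrosine-FITC oligonucleotide (15 nM final), react 5 min; add donor/acceptor beads (10 ug/ml final), 10 min; read AlphaScreen. Tdp1 at 1 nM final.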
# G9a block = qHTS Assay for Inhibitors of Histone Lysine Methyltransferase G9a | G9a H3K9 monomethylation, AlphaScreen, 2 h | Potency, µM (series often up to 102 µM), for inactives: at the highest dose activity, negative = inhibition, hits mostly inhibitors | 350,000 tested, 8.8% active; note: % is set by controls: 0 for no effect and ±100 for the full control effect; nearly all actives have a fitted effect of over 75% in size
#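 Enzyme 20 nM + cpd, 15 min RT; add b-H3K9 pep 500 nM / SAM 20 uM; 2 h RT; anti-H3K9me1 Ab 0.5 ug/mL + SA donor / anti-rabbit acceptor beads 20 ug/mL each, 10 min; AlphaScreen read.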
# JMJD2A Tudor inh = qHTS Assay for Inhibitors of JMJD2A-Tudor Domain; 390,000 tested, 4.4% active; Potency, µM (doses to about 114 µM), for the others: top-dose activity change, negative = inhibition, hits mostly inhibitors; AlphaScreen JMJD2A-Tudor / H3K4me3 peptide binding; Lysine-specific demethylase 4A (Homo sapiens), O75164; note: % is set by controls: 0 for no effect and ±100 for the full control effect; nearly all actives have a fitted effect of over 50% in size
# Sfp PPTase inh = qHTS Assay for Inhibitors of Bacillus subtilis Sfp phosphopantetheinyl transferase (PPTase); 4'-phosphopantetheinyl transferase ffp (Bacillus subtilis), Q9F4F7; Biochemical Sfp PPTase activity, qHTS; Potency, µM, for inactives: largest response in the series, negative = inhibition, usual class: inhibitors; 310,000 tested, 3.5% active;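 note: the enzyme is Sfp with the accession as filed and its product quenches rhodamine fluorescence; 0% = enzyme reaction without inhibitor and -100% = no enzyme wells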
#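 Reaction rates are the 30-min fluorescence difference (ex 525, em 598 nm) in wells containing 15 nM Sfp, 5 uM rhodamine-CoA and 12.5 uM BHQ-2-YbbR at pH 7.6 with 10 mM MgCl2.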
# BAZ2B block = qHTS Assay for Inhibitors of BAZ2B | AlphaScreen BAZ2B-H3K14Ac peptide displacement | Potency, µM (series often up to 114 µM), for inactives: at the highest dose activity change, negative = inhibition, hits mostly inhibitors | 360,000 tested, 4.4% active; note: % is set by controls: 0 for no effect and ±100 for the full control effect; nearly all actives have a fitted effect of over 60% in size
#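 AlphaScreen displacement: compounds (up to 110uM) incubated 30 min at room temperature with a preformed 50 nM BAZ2B/50 nM biotinylated H3K14Ac peptide complex in PBS pH 7.4 with Tween-20. Donor and acceptor beads at 10 ug/mL final added, 20 min light-protected before reading.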
# HP1b chromo inh = HTS for Inhibitors of HP1-beta Chromodomain Interactions with Methylated Histone Tails; 390,000 tested, 0.56% active; Chromobox protein homolog 1 (Homo sapiens), P83916; AlphaScreen HP1-beta / biotin-H3K9me3 peptide binding; Potency, µM (highest dose often 114 µM), inactives show at the top dose activity change, negative = inhibition, usual class: inhibitors; AID 540317, 2011; note: nearly all actives have a fitted effect of over 70% in size
# Target sequence (P83916 whole entry, looked up): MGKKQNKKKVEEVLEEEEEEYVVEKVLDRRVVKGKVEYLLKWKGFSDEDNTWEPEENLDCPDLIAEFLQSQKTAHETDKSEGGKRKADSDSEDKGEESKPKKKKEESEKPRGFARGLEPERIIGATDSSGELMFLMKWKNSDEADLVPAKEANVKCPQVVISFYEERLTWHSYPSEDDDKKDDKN
#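 HP1-beta protein (50 nM final) preincubated 30 min at room temperature with biotinylated H3(1-18)K9me3 peptide (50 nM) in PBS pH 7.4, 0.01% Tween-20, then compound added for 30 min. AlphaScreen streptavidin donor/nickel chelate acceptor beads (10 ug/mL final), 30 min dark, luminescence read.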
# Starred values were filed as active, the others as inactive; u = inconclusive; x = no result given; [ ] = another dose, or the depositor's remark. Rows were chosen to be rich in hits. Some 12% of all compounds tested hit in one or more screens of this group. Calls come from the whole dose curve; as a rule, active = well fitted curve in the direction sought with a large enough effect; inconclusive = small, poorly fitted or top-dose-only effect, or another doubt; inactive = no such curve, though single readings can be large; an effect the other way counts as inactive or inconclusive. Potency is the fitted concentration of half-maximal effect.
SMILES,TDP1 inh,G9a block,JMJD2A Tudor inh,Sfp PPTase inh,BAZ2B block,HP1b chromo inh
CC(C)=CC1C(C(=O)Nc2ccc(S(=O)(=O)N3CCOCC3)cc2)C1(C)C (configuration not stated),x,-2.0%,-18.7%,x,8.4%,15.8%
CSc1nc2sc3c(c2c(=O)n1-c1ccc(C)c(Cl)c1)CCN(C(C)=O)C3,-5.9%,-24.2%[59 µM],-32.4%,x,79.4µM*,30.9%
Cc1cc(OCCn2ccnc2)cc(C(C)C)c1,2.6%,11.2µM*,0.794µM*,-13.1%,28.2µM*,22.4µM*
Fc1ccccc1-c1cc2ncccc2cn1,2.1%,-3.6%[0.501 µM],u,x,56.2µM*,45.8%
Cn1cc(/C=C2\SC(=O)NC2=S)c2ccccc21,3.6%,x,u,31.6µM*,31.6µM*,u
Cc1ccc(/C(O)=C2/C(=O)C(=O)N(c3ccccn3)C2c2ccc(F)cc2)cc1 (configuration not stated),x,39.8µM*,-11.0%,u,-31.1%,6.2%
CC1=NC(C)(C)CC2CCC(O)C12 (configuration not stated),x,x,1.4%,x,x,24.6%
CCOC(=O)C1=NNC(C(=O)c2ccc(OC)cc2)C1c1ccccc1 (configuration not stated),2.3%,56.2µM*,-11.9%,10.6%,-3.3%,23.2%
COc1ccc2c(c1)CCc1c(C(=O)Nc3c(C)nn(Cc4ccc(Cl)c(Cl)c4)c3C)noc1-2,6.4%,-31.5%[59 µM],-30.0%,x,-10.4%,-17.9%
CCOC(=O)c1ccc(N2C(=O)C3CC=CCC3C2=O)cc1 (configuration not stated),5.6%,-1.3%[59 µM],-7.6%,3.9%,-2.0%,19.3%
Cc1cc(C)c2nc(-c3ccccn3)cc(C(=O)Nc3ccc(S(=O)(=O)Nc4onc(C)c4C)cc3)c2c1,39.8µM*,12.6µM*,56.2µM*,35.5µM*,35.5µM*,50.1µM*
Cc1cc(-c2cn3ccccc3n2)c(C)n1-c1ccccc1,10.3%,50.1µM*,56.2µM*,-10.8%,u,u
CC(=O)c1ccc(S(=O)(=O)Nc2cccc(-c3ccc(N4CCCCCC4)nn3)c2)cc1,3.0%,-18.7%[59 µM],-27.2%,x,-4.0%,8.0%[57 µM]
O=C(OC[C@H]1O[C@@H](OC(=O)c2cc(O)c(O)c(OC(=O)c3cc(O)c(O)c(O)c3)c2)[C@H](OC(=O)c2cc(O)c(O)c(OC(=O)c3cc(O)c(O)c(O)c3)c2)[C@@H](OC(=O)c2cc(O)c(O)c(OC(=O)c3cc(O)c(O)c(O)c3)c2)[C@@H]1OC(=O)c1cc(O)c(O)c(OC(=O)c2cc(O)c(O)c(O)c2)c1)c1cc(O)c(O)c(OC(=O)c2cc(O)c(O)c(O)c2)c1,x,1.41µM*,x,x,0.794µM*,x
CCOC1=C/C(=C/c2c(N)n3nc(CC(=O)N4CCCCC4)sc3nc2=O)C=CC1=O,0.6%,50.1µM*,u,14.3%,u,10.3%
CCOC(=O)C1=C(C)N=C2SC(C(=O)OC)=CC(=O)N2C1c1ccc(F)cc1 (configuration not stated),9.3%,u,25.1µM*,u,u,u
CCOC(=O)CSc1nc2c(sc(=S)n2-c2ccccc2)c(=O)n1-c1ccc(OC)cc1OC,x,1.58µM*,u,31.6µM*,-34.5%,u
O=C(COc1ccc([N+](=O)[O-])cc1)Nc1ccc(N2CCN(C(=O)c3ccco3)CC2)cc1,3.3%,x,-14.4%,-6.5%,25.1µM*,52.1%
Cc1ccc2nc(N(CCN(C)C)C(=O)c3cc(Cl)sc3Cl)sc2c1,1.8%,u,-19.7%,1.0%,-37.0%,10.6%
CCOc1ccc(CNC(=O)C2CCN(S(=O)(=O)c3ccc4c(ccn4C)c3)CC2)cc1,-1.8%,-2.6%[59 µM],-16.0%,x,-3.8%,18.1%[57 µM]
COc1ccc(NC(=O)CN(C)CC(=O)NCC2CCCCC2)cc1,-4.4%,56.2µM*,u,x,-0.4%,17.3%
COc1ccccc1NC1=C(NC(C)=O)C(=O)c2ccccc2C1=O,6.1%,7.94µM*,u,-96.9%,u,50.1µM*
CC1(C)CC(=O)c2sc(NC(=O)CCS(=O)(=O)c3ccccc3)nc2C1,9.8%,11.9%[59 µM],-12.5%,-9.3%,10.4%,27.4%
O=C(NCc1ccco1)c1cnn2c(C(F)(F)F)cc(-c3cccs3)nc12,2.1%,-3.5%[59 µM],-6.2%,31.6µM*,x,15.7%
COc1ccc(C2Nc3ccccc3C(=O)N2CCO)cc1COc1ccc(NC(C)=O)cc1 (configuration not stated),u,x,79.4µM*,x,x,x
SMILES,TDP1 inh,G9a block,JMJD2A Tudor inh,Sfp PPTase inh,BAZ2B block,HP1b chromo inh
CCOc1ccc2c(ccc(/C=C/c3cc(C)c4cccnc4c3O)[n+]2C)c1,x,x,10µM*,x,x,u
O=C(CN1CCN(c2ccc(F)cc2)CC1)N(C1CCCC1)C1CCS(=O)(=O)C1 (configuration not stated),-0.3%[56.1 µM],-6.5%[2.33 µM],-13.0%,x,6.4%,12.0%
CCOC(=O)c1c(NC(=O)CSc2nnc(-c3ccncc3)n2Cc2ccco2)sc(C(C)=O)c1C,x,x,-13.7%,x,x,10.7%
Cc1cc(-c2n[nH]c(=S)n2/N=C/c2ccccc2[N+](=O)[O-])n[nH]1,0.0%,0.398µM*,3.55µM*,u,u,u
Cc1ccc(C)c(S(=O)(=O)N2CCCOC2CNC(=O)C(=O)NC2CCCC2)c1 (configuration not stated),1.4%,u,-1.4%,22.6%,-7.1%,19.6%
CCNC(=O)COn1c(SCC(=O)NCC)nc2ccccc2c1=O,2.0%,u,5.4%,-5.5%,-0.3%,34.8%
Cc1ccc(NS(=O)(=O)c2cc3c(cc2Cl)CCC(=O)N3)cc1C,0.6%,x,-8.2%,x,x,x
Cc1cccc(-c2ccc3c(c2)C2CC3CCN2Cc2ccc3c(c2)OCO3)c1 (configuration not stated),x,x,u,x,x,-21.5%
COc1ccc(N2C(=O)C(=O)/C(=C(/O)c3ccc(C)cc3)C2c2cccnc2)cc1 (configuration not stated),5.4%,u,u,-8.7%,56.2µM*,0.0%
Cc1c(F)cccc1NC(=O)CCC(=O)O,0.0%,6.9%[59 µM],-22.5%,20.3%,3.1%,32.8%
O=C1OC(c2cccs2)=N/C1=C\c1ccc(-c2ccccc2Cl)o1,6.2%,39.8µM*,u,-12.2%,-36.4%,u
CCOc1cc(/C=C2\CN(C)C/C(=C\c3ccc(O)c(OCC)c3)C2=O)ccc1O,x,35.5µM*,56.2µM*,-11.4%,44.7µM*,u
C=CCn1c(C)cc(C(=O)COC(=O)c2ccc(N)c([N+](=O)[O-])c2)c1C,2.7%,u,u,7.1%,u,-14.9%
Cc1ccc2[nH]c(C)cc(=S)c2c1,1.3%,u,-33.2%,u,-15.7%,-4.1%
COCC(=O)N(Cc1cc2cc(C)ccc2[nH]c1=O)c1cccc(C)c1C,x,35.0%,0.7%,7.8%,-26.3%,43.0%
COC(=O)C1C(=O)C(C(=O)/C=C/c2ccco2)C(=O)CC1(C)C (configuration not stated),-5.0%,x,x,56.2µM*,x,x
Cc1cc(C)cc(-n2cccc2/C=C2/C(=N)N3C(=NC2=O)SN=C3S(C)(=O)=O)c1,5.7%,u,u,u,56.2µM*,-18.8%

# Source: PubChem BioAssay (National Center for Advancing Translational Sciences (NCATS))
